From PubChem BioAssay
Active and inactive are the calls of the source. Unless noted, no stated cut-off is given here; in the data, active means inhibition above about 80%; inactive means the rest.

Key:
F380Y = assay: BK channel mutant inhibitors and activators – cell-based, U2OS BacMam, thallium flux, beta subunits, selectivity assay, profiling panel (AID 1259406;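 active means thallium flux through the channel raised or lowered by more than 3 SD from vehicle-only wells, actives on both sides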;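 further: initial slope of Thallos dye fluorescence rise after thallium is added; log ratio against the mean of 0.3% DMSO vehicle wells on the same plate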); conditions: U2OS BacMam BK variants, at 30 µM
F380Y/beta1 = assay: as above; conditions: U2OS BacMam BK variants, at 30 µM
[1] = growth inhibition, single agents and combos, UWB1.289, cell-based, BGB or cisplatin combos, synergistic combos for chromothripsis tumors (AID 1671456); conditions: UWB1.289 ovarian carcinoma cells, stronger effect = higher value;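 further: cells exposed to compound for four days; 0% = vehicle DMSO and 100% = killing by high DMSO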
[2] = growth inhibition, single agents and combos, LFS_MB_2R, cell-based, cisplatin combos, synergistic combos for chromothripsis tumors (AID 1671457); conditions: LFS_MB_2R medulloblastoma cells, stronger effect = higher value;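 further: cells exposed to compound for four days before readout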
[3] = growth inhibition, MDA-MB-436, cell-based, BGB or cisplatin combos, synergistic combos for chromothripsis tumors (AID 1671458; call rule not given here;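 further: cells exposed for 96 hours; 0% = vehicle DMSO and 100% = killing by high DMSO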); conditions: MDA-MB-436 breast carcinoma growth inhibition, drug combinations, stronger effect = higher value
[4] = UWB1.289_BRCA1 ovarian cancer growth, cell-based, BGB or cisplatin combinations (AID 1671459); conditions: UWB1.289 BRCA1 ovarian carcinoma, drug combinations, stronger effect = higher value
[5] = drug combination toxicity in non-malignant astrocytes – cell-based, BGB or cisplatin IC20 combos, cytotoxicity control for chromothriptic childhood tumor combination screen (AID 1671460); conditions: Human astrocytes, viability inhibition, drug combinations, at 0.5 µM, stronger effect = higher value;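 further: cells exposed to compounds for 96 hours before viability readout; 0% = vehicle and 100% = killing control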
[6] = BT084 cell growth, single and combined drugs, ICGC_MB145, cisplatin and BGB IC40 combos (AID 1671461); conditions: BT084 medulloblastoma cells, drug combinations, stronger effect = higher value;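 further: cells exposed to drugs for 96 hours; 0% = vehicle DMSO and 100% = high DMSO full killing control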
[7] = RCMB18 cell growth, single agent and combined, cisplatin and BGB IC40 combos (AID 1671462); conditions: RCMB18 medulloblastoma cells, stronger effect = higher value;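 further: cells exposed to compound for four days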
[8] = CRL1545 cell growth, single agent and combined, cisplatin and BGB IC20 combos (AID 1671464); conditions: CRL1545 osteosarcoma cells, stronger effect = higher value;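 further: cells exposed to compound for 96 hours before readout; 0% = vehicle DMSO and 100% = high DMSO killing control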
[9] = measured here: inhibition with BGB combination, at 0.05 µM
[10] = measured here: inhibition with cisplatin combination, at 0.05 µM
[11] = measured here: combination with cisplatin, at 0.5 µM
[12] = measured here: combination with cisplatin, at 5 µM
[13] = measured here: BGB combination, at 0.5 µM
[14] = measured here: BGB combination, at 5 µM
[15] = measured here: cisplatin combination, at 0.5 µM
[16] = measured here: cisplatin combination, at 5 µM
[17] = BGB combination, concentration series, at 5 µM
[18] = cisplatin combination, concentration series, at 5 µM
[19] = measured here: combo with BGB IC20
[20] = measured here: combo with cisplatin IC20
[21] = cisplatin combination, at 0.5 µM
[22] = measured here: BGB IC40 combination 0.05 uM, at 0.05 µM
[23] = measured here: BGB IC40 combination, at 0.05 µM
[24] = measured here: with BGB IC20 combination, at 0.5 µM
[25] = measured here: with cisplatin IC20 combination, at 0.5 µM

Cc1cnc(NC(=O)C2=C(O)c3ccccc3S(=O)(=O)N2C)s1
log fold change Tl+ flux (F380Y): -0.00196 (inactive)
log fold change Tl+ flux (F380Y/beta1): -0.0291 (inactive)

O=C(O)CCCCCCCC(=O)O
inhibition ([1]; at 0.5 µM): -13.5% (inactive)
inhibition [1, 9]: -19.6%
inhibition [1, 10]: -0.85%
inhibition ([2]; at 0.5 µM): -13.9% (inactive)
inhibition [2, 11]: -13.8%
inhibition [2, 12]: -48.8%
inhibition ([3]; at 0.5 µM): -29.2% (inactive)
inhibition [3, 13]: -23.3%
inhibition [3, 14]: -29%
inhibition [3, 15]: -37.4%
inhibition [3, 16]: -23.5%
inhibition [4, 17]: -15.5%
inhibition ([4]; at 0.5 µM): -19.3% (inactive)
inhibition [4, 18]: -16.1%
inhibition [5]: -11.4% (inactive)
inhibition [5, 19]: -13.8%
inhibition [5, 20]: -20%
inhibition ([6]; at 0.5 µM): -17.8% (inactive)
inhibition [6, 21]: -4.5%
inhibition ([6]; cisplatin combination, at 5 µM): -12.5%
inhibition [6, 22]: 4.07%
inhibition ([6]; single agent, at 5 µM): -1.2%
inhibition ([7]; at 0.5 µM): -9.8% (inactive)
inhibition ([7]; cisplatin combo, at 5 µM): -40.4%
inhibition [7, 23]: -4.46%
inhibition [7, 11]: -13.4%
inhibition ([7]; single agent, at 5 µM): -26.4%
inhibition ([8]; at 0.5 µM): -28.2% (inactive)
inhibition [8, 24]: -60.3%
inhibition [8, 25]: -14.7%
inhibition ([8]; single agent, at 0.05 µM): -52%
inhibition ([8]; single agent, at 5 µM): -52.1%

Cc1nc2ccc(CN(C)c3ccc(C(=O)N[C@@H](CCC(=O)O)C(=O)O)s3)cc2c(=O)[nH]1
inhibition ([1]; at 0.5 µM): 29.7% (inactive)
inhibition [1, 9]: -4.8%
inhibition [1, 10]: 1.64%
inhibition ([2]; at 0.5 µM): -17.1% (inactive)
inhibition [2, 11]: -12.9%
inhibition [2, 12]: -18.4%
inhibition ([3]; at 0.5 µM): 44.2% (inactive)
inhibition [3, 13]: 26.6%
inhibition [3, 14]: 17.5%
inhibition [3, 15]: 47.7%
inhibition [3, 16]: 45.6%
inhibition [4, 17]: 48.7%
inhibition ([4]; at 0.5 µM): 42.1% (inactive)
inhibition [4, 18]: 59.8%
inhibition [5]: -0.43% (inactive)
inhibition [5, 19]: 3.56%
inhibition [5, 20]: 0.651%
inhibition ([6]; at 0.5 µM): -1.53% (inactive)
inhibition [6, 21]: 4.81%
inhibition ([6]; cisplatin combination, at 5 µM): -0.041%
inhibition [6, 22]: -15.2%
inhibition ([6]; single agent, at 5 µM): -10.4%
inhibition ([7]; at 0.5 µM): -20.8% (inactive)
inhibition ([7]; cisplatin combo, at 5 µM): 14%
inhibition [7, 23]: -41.8%
inhibition [7, 11]: -4.37%
inhibition ([7]; single agent, at 5 µM): -40.1%
inhibition ([8]; at 0.5 µM): -1.83% (inactive)
inhibition [8, 24]: 13.9%
inhibition [8, 25]: -9.68%
inhibition ([8]; single agent, at 0.05 µM): 0.207%
inhibition ([8]; single agent, at 5 µM): 28.5%
log fold change Tl+ flux (F380Y): -0.025 (inactive)
log fold change Tl+ flux (F380Y/beta1): -0.0237 (inactive)
